According to PubChem BioAssay (NCATS):
Results filed as inconclusive are left out. Entries that show only a call come without a potency. The source made the active and inactive calls. Calls come from the whole dose curve; as a rule, active = well fitted inhibition curve with a large enough effect; inconclusive = small, poorly fitted or top-dose-only effect; inactive = flat fitted curve, though single readings scatter.

How the values were obtained:
[1] = biological target: DNA dC->dU-editing enzyme APOBEC-3G (Homo sapiens) (UniProt Q9HC16); assay: qHTS for inhibitors of Vif-A3G interactions: Validation (AID 588379)
DNA dC->dU-editing enzyme APOBEC-3G (Homo sapiens), sequence (Q9HC16 whole entry, looked up): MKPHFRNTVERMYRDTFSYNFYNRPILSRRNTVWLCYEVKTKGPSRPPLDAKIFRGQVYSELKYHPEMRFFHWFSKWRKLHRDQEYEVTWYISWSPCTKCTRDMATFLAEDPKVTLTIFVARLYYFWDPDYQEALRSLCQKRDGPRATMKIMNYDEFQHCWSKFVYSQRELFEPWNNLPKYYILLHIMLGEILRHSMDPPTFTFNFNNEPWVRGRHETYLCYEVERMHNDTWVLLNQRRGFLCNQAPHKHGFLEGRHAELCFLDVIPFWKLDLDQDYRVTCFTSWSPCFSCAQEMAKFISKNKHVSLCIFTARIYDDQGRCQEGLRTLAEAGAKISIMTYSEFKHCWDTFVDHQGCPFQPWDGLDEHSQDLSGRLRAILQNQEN
Outline: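 Yellow fluorescence (Ex 488, Em 500-530) of Vif-coexpressing HeLa A3G-eYFP cells, scanned by Acumen cytometer, reports blocked A3G degradation. Cells plated at 700/well overnight at 37 deg C before compound addition, then a further overnight compound incubation at 37 deg C.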

[2] = biological target: Ubiquitin carboxyl-terminal hydrolase 1 (Homo sapiens) (UniProt O94782); assay: Inhibitors of USP1/UAF1: Pilot qHTS (AID 504865);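 note: rhodamine fluorescence freed from ubiquitin-rhodamine substrate followed over time; top concentration of the series differs between compounds; nearly all actives have a fitted effect of over 35% in size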
Ubiquitin carboxyl-terminal hydrolase 1 (Homo sapiens), sequence (O94782 whole entry, looked up): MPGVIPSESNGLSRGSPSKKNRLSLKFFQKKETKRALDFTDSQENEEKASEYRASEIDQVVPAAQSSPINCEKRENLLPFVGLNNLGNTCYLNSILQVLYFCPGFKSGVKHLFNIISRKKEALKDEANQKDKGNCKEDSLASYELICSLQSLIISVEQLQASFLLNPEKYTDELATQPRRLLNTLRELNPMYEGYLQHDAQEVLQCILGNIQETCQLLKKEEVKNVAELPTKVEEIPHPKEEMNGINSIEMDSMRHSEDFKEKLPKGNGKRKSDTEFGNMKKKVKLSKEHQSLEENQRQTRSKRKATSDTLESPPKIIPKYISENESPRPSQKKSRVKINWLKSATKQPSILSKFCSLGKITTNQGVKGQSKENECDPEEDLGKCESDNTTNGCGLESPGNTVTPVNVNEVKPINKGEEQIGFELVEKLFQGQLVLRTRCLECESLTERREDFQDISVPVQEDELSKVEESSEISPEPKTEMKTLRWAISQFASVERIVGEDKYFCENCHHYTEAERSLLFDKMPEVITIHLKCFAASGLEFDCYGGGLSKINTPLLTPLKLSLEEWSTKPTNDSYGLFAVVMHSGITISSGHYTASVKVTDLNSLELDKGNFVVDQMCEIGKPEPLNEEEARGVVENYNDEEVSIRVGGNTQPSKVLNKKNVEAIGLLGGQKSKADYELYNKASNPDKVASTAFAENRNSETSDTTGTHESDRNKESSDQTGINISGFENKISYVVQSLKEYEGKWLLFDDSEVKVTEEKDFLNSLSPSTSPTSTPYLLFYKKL
Outline: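 USP1/UAF1 complex (1nM) preincubated with compound 15 min at room temperature, then Ub-Rho substrate (150nM final) added. Fluorescence read kinetically at 480/540 nm, 6 reads every 60 seconds. Buffer: 50mM HEPES pH 7.8, 0.5mM EDTA, 0.1 mg/ml BSA, 1mM TCEP, 0.01% Tween-20.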

| Compound | Potency [1] | Potency [2] |
| --- | --- | --- |
| N[C@H](CCCP(=O)(O)O)C(=O)O | inactive |  |
| Clc1ccccc1-c1nc(-c2ccncc2)no1 |  | inactive |
| O=C(CCN1CCN(CCO)CC1)N1c2ccccc2Sc2ccc(C(F)(F)F)cc21 |  | inactive |
